JMJD2A Tudor – inhibitors of human JMJD2A Tudor domain; O75164; AlphaScreen JMJD2A-Tudor / H3K4me3 peptide binding; Potency, µM (top dose mostly 114 µM), without a hit: at the highest dose activity change, negative = inhibition, most hits filed as inhibitors; 390,000 tested, 4.4% active; AID 504339; further: on the % scale 0 is the no-effect control and ±100 the full control effect; nearly all actives have a fitted effect of over 50% in size
G9a block – blocks human histone lysine methyltransferase G9a; 350,000 tested, 8.8% active; Q96KQ7; Potency, µM (doses to about 102 µM), inactives show at the top dose activity, negative = inhibition, usual class: inhibitors; G9a H3K9 monomethylation, AlphaScreen, 2 h; further: on the % scale 0 is the no-effect control and ±100 the full control effect; nearly all actives have a fitted effect of over 75% in size
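Chemiluminescent proximity detection of H3K9 monomethylation, read after 10 min bead incubation in the dark. Reaction: 20 nM G9a, 500 nM biotin-H3K9 peptide, 20 uM SAM cofactor, 2 h, room temperature, following 15 min enzyme-compound preincubation.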
Sfp PPTase inh – blocks B. subtilis Sfp PPTase activity | Q9F4F7 | Biochemical Sfp PPTase activity, qHTS | Potency, µM, for the others: largest response in the series, negative = inhibition, most hits filed as inhibitors | 310,000 tested, 3.5% active;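 further: the enzyme is Sfp with the accession as filed and its product quenches rhodamine fluorescence; 0% = enzyme reaction without inhibitor and -100% = no enzyme wells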
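Compounds were incubated with enzyme (final 15 nM) for 15 min at room temperature before substrate addition started the reaction. Fluorescence at 525 nm excitation, 598 nm emission was recorded immediately and after 30 minutes.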
BAZ2B block – BAZ2B (human) inhibition. Q9UIF8. AlphaScreen BAZ2B-H3K14Ac peptide displacement. 360,000 tested, 4.4% active. Potency, µM (series often up to 114 µM), without a hit: top-dose activity change, negative = inhibition, actives largely listed as inhibitors. AID 504333; further: on the % scale 0 is the no-effect control and ±100 the full control effect; nearly all actives have a fitted effect of over 60% in size
Target sequence (Q9UIF8 whole entry, looked up): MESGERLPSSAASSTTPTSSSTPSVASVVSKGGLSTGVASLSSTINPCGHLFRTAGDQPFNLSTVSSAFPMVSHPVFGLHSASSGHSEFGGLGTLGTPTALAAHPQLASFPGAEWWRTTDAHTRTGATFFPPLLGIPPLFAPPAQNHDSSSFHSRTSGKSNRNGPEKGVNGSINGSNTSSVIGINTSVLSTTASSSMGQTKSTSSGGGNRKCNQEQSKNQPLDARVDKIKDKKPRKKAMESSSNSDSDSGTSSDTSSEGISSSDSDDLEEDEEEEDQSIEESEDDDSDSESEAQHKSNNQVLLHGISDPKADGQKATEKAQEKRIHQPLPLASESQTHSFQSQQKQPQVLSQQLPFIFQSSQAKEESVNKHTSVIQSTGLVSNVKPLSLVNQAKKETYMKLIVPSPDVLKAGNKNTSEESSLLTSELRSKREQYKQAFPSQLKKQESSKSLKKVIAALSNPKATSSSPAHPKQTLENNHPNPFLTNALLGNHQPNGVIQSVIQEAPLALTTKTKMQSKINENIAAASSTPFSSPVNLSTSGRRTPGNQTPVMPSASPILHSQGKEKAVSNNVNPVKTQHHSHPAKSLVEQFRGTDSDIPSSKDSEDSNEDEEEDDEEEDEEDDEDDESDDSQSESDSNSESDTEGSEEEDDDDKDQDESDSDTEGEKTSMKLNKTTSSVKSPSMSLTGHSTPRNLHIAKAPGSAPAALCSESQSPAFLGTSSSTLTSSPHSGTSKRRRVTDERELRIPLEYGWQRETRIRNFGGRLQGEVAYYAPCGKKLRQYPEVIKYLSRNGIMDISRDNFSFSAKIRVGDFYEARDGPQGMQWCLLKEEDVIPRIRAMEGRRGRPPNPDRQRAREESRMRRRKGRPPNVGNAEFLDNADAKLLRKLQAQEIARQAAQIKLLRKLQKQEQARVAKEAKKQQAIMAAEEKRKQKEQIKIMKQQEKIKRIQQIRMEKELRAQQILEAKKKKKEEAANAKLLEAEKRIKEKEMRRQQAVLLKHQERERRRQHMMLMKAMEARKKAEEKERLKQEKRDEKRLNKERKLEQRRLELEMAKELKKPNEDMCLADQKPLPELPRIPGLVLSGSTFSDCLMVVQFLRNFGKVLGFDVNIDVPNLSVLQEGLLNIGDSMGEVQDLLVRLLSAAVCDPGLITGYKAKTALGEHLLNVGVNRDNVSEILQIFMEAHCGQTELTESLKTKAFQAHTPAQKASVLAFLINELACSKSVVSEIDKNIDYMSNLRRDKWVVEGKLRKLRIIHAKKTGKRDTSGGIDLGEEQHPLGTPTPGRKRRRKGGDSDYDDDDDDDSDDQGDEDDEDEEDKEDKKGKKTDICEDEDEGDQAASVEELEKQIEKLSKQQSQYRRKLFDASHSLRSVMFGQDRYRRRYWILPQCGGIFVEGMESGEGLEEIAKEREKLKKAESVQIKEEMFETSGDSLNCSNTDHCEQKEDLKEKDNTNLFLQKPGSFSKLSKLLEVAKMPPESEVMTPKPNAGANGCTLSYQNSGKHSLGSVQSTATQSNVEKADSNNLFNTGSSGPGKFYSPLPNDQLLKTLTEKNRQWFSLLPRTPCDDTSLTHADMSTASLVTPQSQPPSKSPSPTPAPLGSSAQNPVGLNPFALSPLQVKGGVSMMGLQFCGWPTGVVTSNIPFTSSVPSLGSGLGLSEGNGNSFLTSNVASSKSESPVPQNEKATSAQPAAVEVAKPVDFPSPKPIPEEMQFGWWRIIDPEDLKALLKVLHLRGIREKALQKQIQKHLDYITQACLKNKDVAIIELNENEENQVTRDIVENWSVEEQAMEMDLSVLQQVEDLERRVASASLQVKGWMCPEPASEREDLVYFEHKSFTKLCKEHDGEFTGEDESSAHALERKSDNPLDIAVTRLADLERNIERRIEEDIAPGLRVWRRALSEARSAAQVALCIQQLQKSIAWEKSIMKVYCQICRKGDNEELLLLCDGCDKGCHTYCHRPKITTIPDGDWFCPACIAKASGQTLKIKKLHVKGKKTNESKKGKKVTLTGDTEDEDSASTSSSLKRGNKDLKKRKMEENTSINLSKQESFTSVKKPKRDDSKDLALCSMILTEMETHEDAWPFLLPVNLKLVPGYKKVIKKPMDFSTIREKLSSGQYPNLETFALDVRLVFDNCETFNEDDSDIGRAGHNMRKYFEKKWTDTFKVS
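AlphaScreen displacement: compounds (up to 110uM) incubated 30 min at room temperature with a preformed 50 nM BAZ2B/50 nM biotinylated H3K14Ac peptide complex in PBS pH 7.4 with Tween-20. Donor and acceptor beads at 10 ug/mL final added, 20 min light-protected before reading.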
HP1b chromo inh – inhibitors of HP1-beta chromodomain binding to methylated histone tails | P83916 | AlphaScreen HP1-beta / biotin-H3K9me3 peptide binding | Potency, µM (titrated, usually from 114 µM), inactives show top-dose activity change, negative = inhibition, usual class: inhibitors | 390,000 tested, 0.56% active | AID 540317; further: nearly all actives have a fitted effect of over 70% in size
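AlphaScreen: HP1-beta (50 nM) preformed 30 min with biotin-H3(1-18)K9me3 peptide (50 nM) in PBS pH 7.4, 0.01% Tween-20. Compound added for 30 min at RT, then streptavidin donor/nickel chelate acceptor beads (10 ug/mL) for 30 min.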
The depositor's hits bear a star; [ ] = remark or other dose. In the library only some 12% were active in any assay of this set; here they are far more common. The call rests on the fitted dose curve; in most records, active means well fitted curve in the direction sought with a large enough effect; inconclusive means small, poorly fitted or top-dose-only effect, or another doubt; inactive means no such curve, though single readings can be large; an effect the other way counts as inactive or inconclusive. Potency means the concentration at half of the fitted maximal effect.

COC(=O)c1ccc(N=Nc2c(C)[nH]n(-c3ccccc3)c2=O)cc1 was read as JMJD2A Tudor inconclusive, G9a block 8.91µM*, Sfp PPTase inh -5.2%, BAZ2B block inconclusive and HP1b chromo inh inconclusive.
For COc1cc(OC)cc(C(=O)NCCCNC(=O)c2cccnc2)c1 the results were JMJD2A Tudor 5.0%, G9a block 22.7%, Sfp PPTase inh 18.8%, BAZ2B block 4.0% and HP1b chromo inh 4.3%.
`COc1ccc(-c2nnc(SCC(=O)NCCc3ccc(OC)c(OC)c3)nc2-c2ccc(OC)cc2)cc1` gave JMJD2A Tudor inconclusive, G9a block 8.91µM*, BAZ2B block inconclusive and HP1b chromo inh 6.1%.
O=C(CNC(=O)c1ccco1)OCC(=O)c1ccc2c(c1)CCCC2 was read as JMJD2A Tudor -24.8%, G9a block 50.1µM*, Sfp PPTase inh 7.0%, BAZ2B block -2.7%[57.1 µM] and HP1b chromo inh 0.7%.
CC(C)=CC(=O)OCC(=O)Nc1cccc([N+](=O)[O-])c1 was read as JMJD2A Tudor -13.5%, G9a block 15.9%, Sfp PPTase inh 6.2%, BAZ2B block -5.0% and HP1b chromo inh -1.6%.
`CC1(C)CC(NC(=O)CCc2nnc(CCCCc3ccccc3)o2)CCO1` (configuration not stated) gave JMJD2A Tudor -13.7%, G9a block 12.6%[0.501 µM], Sfp PPTase inh -2.7%, BAZ2B block 2.6% and HP1b chromo inh 25.4%.
`Oc1cccc2ccc[n+](CC(O)Cn3c4ccccc4c4ccccc43)c12` (configuration not stated) gave JMJD2A Tudor -34.6%, G9a block 7.94µM*, Sfp PPTase inh -28.5%, BAZ2B block inconclusive and HP1b chromo inh -6.1%.
`Cc1c(C(=O)N(C)c2ccccc2)sc2nc(-c3ccc(F)cc3)cn12` gave JMJD2A Tudor -19.8%, G9a block -25.9%[59 µM], BAZ2B block -36.2% and HP1b chromo inh 9.5%[57 µM].
`CC1CCCCN1S(=O)(=O)c1ccc(C(=O)N(CCCN(C)C)c2nc3cc4c(cc3s2)OCO4)cc1` (configuration not stated) gave JMJD2A Tudor inconclusive, G9a block 50.1µM*, Sfp PPTase inh 4.1%, BAZ2B block inconclusive and HP1b chromo inh -3.6%.
`COc1ccc(CN2CCCCCC2)cc1OC` gave JMJD2A Tudor inconclusive and HP1b chromo inh -22.7%.
CCN1CCN(C(=O)CSc2nc(N)cc(N)n2)CC1 was read as JMJD2A Tudor -14.3%, G9a block 44.7µM*, Sfp PPTase inh -1.9%, BAZ2B block -9.2% and HP1b chromo inh 37.1%.
COc1ccc(OCc2nn3c(-c4ccco4)nnc3s2)cc1 was read as JMJD2A Tudor -25.4%, G9a block inconclusive, Sfp PPTase inh -5.6%, BAZ2B block -37.0% and HP1b chromo inh 6.4%.
For COc1ccc(CCNC(=O)CSc2nnc(-c3ccco3)c(-c3ccco3)n2)cc1OC the results were G9a block 8.91µM*, Sfp PPTase inh 20µM* and BAZ2B block 44.7µM*.
`Cc1[nH]n(-c2ccccc2)c(=O)c1-c1ccccc1` gave JMJD2A Tudor -26.4%, G9a block 18.4%[59 µM], Sfp PPTase inh 10.5% and HP1b chromo inh -11.2%.
For CN(C)C(CNC(=O)c1cccnc1Sc1ccccc1)c1ccco1 (configuration not stated) the results were JMJD2A Tudor -19.5%, G9a block -25.7%[12.7 µM], Sfp PPTase inh 8.7%, BAZ2B block -10.0% and HP1b chromo inh 7.7%.
For N[C@@H](Cc1ccc(O)c(I)c1)C(=O)O the results were G9a block 6.6%, Sfp PPTase inh -6.4% and BAZ2B block 6.1%.
`Cc1ccc(C)c(OCC(=O)N/N=C\c2cccn2C)c1` gave JMJD2A Tudor -8.8%, G9a block -31.5%, Sfp PPTase inh 9.5%, BAZ2B block -33.2% and HP1b chromo inh 18.7%.

From PubChem
